PubChem BioAssay AID602384 (National Center for Advancing Translational Sciences (NCATS), 2012)
Activity calls are given as the source filed them. Calls come from the whole dose curve; as a rule, active = well fitted curve in the direction sought with a large enough effect; inactive = no such curve, though single readings can be large or run the other way.

Target: Pyruvate kinase PKM (Homo sapiens) (UniProt P14618)
Test: qHTS for Activators of Human Muscle Isoform 2 Pyruvate Kinase: Extended Characterization
Conditions: purified PKM2, ATP production, Kinase-Glo luminescence
Description: Human pyruvate kinase muscle 2 (hPK-M2) enzyme was supplied as a highly purified (>95% pure) preparation from Harvard Medical School and assayed for its ability to generate ATP from ADP using phosphoenolpyruvate (PEP) as a substrate. ATP generation was detected in a coupled reaction by luciferase-mediated luminescence, an ATP-dependent process. Pyruvate kinase substrates, PEP and ADP, were present in the assay at Km and approximately 10-fold below Km respectively. The enzyme was assayed at an intermediate level of activity to screen for both inhibitors and activators. NIH Chemical Genomics Center [NCGC] NIH Molecular Libraries Probe Centers Network [MLPCN] MLPCN Grant: MH085679 Assay Submitter (PI): Matthew G. Vander Heiden, Harvard Medical School
Three uL of substrate mix (at r.t.) in assay buffer (50 mM Imidazole pH7.2, 50 mM KCl, 7 mM MgCl2, 0.01% Tween 20, 0.05% BSA) was dispensed into white solid bottom 1,536 well microtiter plates so that the final concentrations of substrates in the assay were 0.1 mM ADP and 0.5 mM PEP. 23 nL of compound were delivered by a pin tool and 1 uL of enzyme mix (final concentration of 0.1 nM) in assay buffer (4 degree Celsius) was added. Plates were incubated at room temperature for 1 hour. Two uL of detection mix (Kinase-Glo, Promega; at 4 degree Celsius protected from light) was added and luminescence read by a ViewLux (Perkin Elmer) at 1 second exposure/plate. Data were normalized to the uninhibited (column 3) and AC100 inhibition (no enzyme in column 2). To monitor activation, the first column contained a titration of the activator, NCGC00031955-03 (16-point 1:2 dilutions in duplicate starting at 57 uM) and the first 16 rows of column 4 contained 57 uM of NCGC00031955-03.

Chain of Pyruvate kinase PKM (Homo sapiens) (P14618 whole entry, looked up, canonical isoform): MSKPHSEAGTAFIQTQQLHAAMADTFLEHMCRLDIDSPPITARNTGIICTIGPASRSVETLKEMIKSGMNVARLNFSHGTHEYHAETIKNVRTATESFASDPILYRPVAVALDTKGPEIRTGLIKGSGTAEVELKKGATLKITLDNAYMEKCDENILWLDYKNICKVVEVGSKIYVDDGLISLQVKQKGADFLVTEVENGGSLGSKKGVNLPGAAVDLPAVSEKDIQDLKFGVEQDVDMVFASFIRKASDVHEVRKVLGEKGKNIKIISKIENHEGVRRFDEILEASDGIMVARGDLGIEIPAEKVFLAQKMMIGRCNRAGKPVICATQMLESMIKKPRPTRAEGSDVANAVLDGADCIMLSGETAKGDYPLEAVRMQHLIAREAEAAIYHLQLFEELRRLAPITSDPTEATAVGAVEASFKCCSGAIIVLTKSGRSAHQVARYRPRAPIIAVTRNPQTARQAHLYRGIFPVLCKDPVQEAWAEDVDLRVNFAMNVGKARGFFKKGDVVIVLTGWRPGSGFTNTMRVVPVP

Compound | Potency
Cc1cc2c(s1)c1cnn(Cc3c(Cl)ccc(C)c3F)c(=O)c1n2C | 1260 nM (active)
Cc1cc2c(s1)c1cnn(Cc3cc(F)ccc3F)c(=O)c1n2C | 1120 nM (active)
Cc1cc2c(s1)c1cnn(Cc3cc(F)c(F)cc3F)c(=O)c1n2C | 1120 nM (active)
Cc1cc2c(s1)c1cnn(Cc3ccc(F)cc3F)c(=O)c1n2C | 891 nM (active)
COc1cccc(Cn2ncc3c4sc(S(C)=O)cc4n(C)c3c2=O)c1 (stereo not given) | 73 nM (active)
